Screens (PubChem BioAssay)
Rows were chosen to be rich in hits. Some 7.1% of all compounds tested hit in one or more screens of this group.
Lassa entry: qHTS for Inhibitors of binding or entry into cells for Lassa Virus; Lassa virus pseudotyped entry inhibition, cell-based qHTS; Potency, µM (doses to about 49.2 µM), usual class: inhibitors; 18,000 tested, 4.1% active
Marburg entry: qHTS for Inhibitors of binding or entry into cells for Marburg Virus; 18,000 tested, 6.5% active; Marburg virus pseudotype entry/binding inhibition, cell-based; Potency, µM (titrated, usually from 49.2 µM), most hits filed as inhibitors; AID 720532, 2013
Hits are given with their value; ! = a repeat was not active; [ ] = another dose, or the depositor's remark. Calls follow the shape of the full dose curve; tested in HEK293 cells.

How did C[C@H]1CN(CCc2ccccc2)C(=O)[C@H]1CC(=O)Nc1ccccc1 do in these assays?
Lassa entry: inactive; Marburg entry: inactive

What do the screens show for `CC(CCN1CCCc2nc(C)c(C)cc21)=NOC[C@@H](O)[C@H]1O[C@@H]2OC(C)(C)O[C@H]2[C@@H]1O`?
Lassa entry: inactive[8.59 µM]; Marburg entry: inactive[8.59 µM]

Results for CN(C)CCC=C1c2ccccc2C=Cc2ccccc21 ?
Lassa entry: 31.6µM!; Marburg entry: 11.2µM

How did OC(CCN1CCCCC1)(c1ccccc1)c1ccccc1 do in these assays?
Lassa entry: inconclusive; Marburg entry: 8.91µM

How did COC1[C@@H](O[C@@H]2O[C@H](C)[C@@H](O[C@H]3C[C@@](C)(O)[C@H](OC(=O)CC(C)C)[C@H](C)O3)[C@H](N(C)C)[C@H]2O)[C@@H](CC=O)C[C@@H](C)[C@@H](O)/C=C/C=C/C[C@@H](C)OC(=O)C[C@H]1OC(C)=O (stereo not given in full) do in these assays?
Lassa entry: inactive; Marburg entry: inactive

What do the screens show for `COC(=O)N[C@H](C(C(=O)OC)=C(C)NCc1ccccc1)c1cccc(F)c1`?
Lassa entry: inactive[8.59 µM]; Marburg entry: inactive[8.59 µM]

How did COC(=O)[C@H](C)N1CC=CCOc2c(Cl)cc(Cl)cc2[S+]1(=O)[O-] do in these assays?
Lassa entry: inactive; Marburg entry: inactive

Results for CC1CCC2C(C)C(=O)OC3O[C@]4(C)CCC1[C@@]32OO4 (stereo not given in full) ?
Lassa entry: inactive; Marburg entry: inactive

Results for CN1C[C@H](C(=O)N[C@]2(C)O[C@@]3(O)[C@H]4CCCN4C(=O)[C@H](Cc4ccccc4)N3C2=O)C[C@H]2c3cccc4[nH]cc(c34)C[C@@H]21 ?
Lassa entry: inactive; Marburg entry: inactive

Results for CC(C)C1C(=O)N(Cc2cn(CCC3OCCCO3)nn2)CCS(=O)(=O)N1Cc1ccc(-c2ccc(F)cc2)cc1 (stereo not given) ?
Lassa entry: inactive; Marburg entry: inconclusive

What do the screens show for `C=CC[C@@H]1C=C[C@H](ON=C2c3cc(OC)ccc3O[C@H](c3cccc(OC)c3)[C@@H]2O)[C@H](CO)O1`?
Lassa entry: inactive[8.59 µM]; Marburg entry: inactive[8.59 µM]

How did COP(=O)(OC)[C@@H](O)C(Cl)(Cl)Cl do in these assays?
Lassa entry: 3.98µM; Marburg entry: inactive

Results for CCn1c(-c2nonc2N)nc2c(C#CC(C)(C)O)ncc(OC3CCNCC3)c21 ?
Marburg entry: 3.97µM

How did CC(=O)OC[C@H]1O[C@H](C#Cc2ccccc2Cl)C=C[C@H]1OC(C)=O do in these assays?
Lassa entry: inactive[8.59 µM]; Marburg entry: inactive[8.59 µM]

Results for COc1ccc(CN(C2CCCC2)S(=O)(=O)c2ccccc2Br)cc1 ?
Lassa entry: inactive; Marburg entry: inconclusive

Results for C=CC(C1=CC(=O)C(OC)=C(OC)C1=O)c1ccccc1 (stereo not given) ?
Lassa entry: inconclusive; Marburg entry: 14µM

What do the screens show for `COc1ccc([C@]23Cc4cc(OC)c(OC)cc4[C@H](O2)C2=C(CC(C)(C)CC2=O)O3)cc1`?
Lassa entry: inactive[8.59 µM]; Marburg entry: inactive[8.59 µM]

What do the screens show for `NC(=NCCc1ccc(I)cc1)SCCCc1cnc[nH]1`?
Lassa entry: inactive; Marburg entry: 22.4µM

Results for [Cl-].[Cl-].[Hg+2] ?
Lassa entry: 3.2µM; Marburg entry: 2.8µM

How did C[C@]12CCC3C(CC[C@]4(O)C[C@@H](O)CC[C@]34C=O)[C@@]1(O)CC[C@@H]2C1=CC(=O)OC1 (stereo not given in full) do in these assays?
Lassa entry: 1µM; Marburg entry: inconclusive

How did CN(C)CCOC(c1ccccc1)c1ccccc1 (tested in a mixture with another compound) do in these assays?
Lassa entry: inactive; Marburg entry: inactive

How did CCN1C(=S)NC(c2cccs2)C(C(=O)OC)=C1C (stereo not given) do in these assays?
Lassa entry: inactive[8.59 µM]; Marburg entry: inactive[8.59 µM]

Results for CCN(CC)c1ccc(C(=C2C=CC(=[N+](CC)CC)C=C2)c2ccccc2)cc1 ?
Lassa entry: 0.32µM; Marburg entry: 0.28µM

How did O=S1(=O)c2ccc(Br)cc2O[C@H]2CCN1C2 do in these assays?
Lassa entry: inactive; Marburg entry: inactive

How did COC(=O)C(C)c1ccc(C(=O)c2cccs2)cc1 (stereo not given) do in these assays?
Lassa entry: inactive; Marburg entry: inactive

How did CN(C)CCOC(c1ccccc1)c1ccccc1 do in these assays?
Lassa entry: inconclusive; Marburg entry: 28.2µM!

How did CC1=CC2CC(CCO)OP(=O)(OC1)O2 (stereo not given) do in these assays?
Lassa entry: inactive; Marburg entry: inactive

Results for O=S1(=O)c2cccc(Cl)c2OC[C@H](c2ccccc2)N1Cc1cccc(F)c1 ?
Marburg entry: inactive

What do the screens show for `N#CC(C#N)=C(N)/C(C#N)=C/c1cc(O)c(O)c(O)c1`?
Lassa entry: inactive; Marburg entry: inactive

How did O=C(O)c1ccc2[nH]cc(CCCCN3CC=C(c4ccccc4)CC3)c2c1 do in these assays?
Lassa entry: inactive; Marburg entry: inconclusive

How did CCC(=O)OC1(C)C(=O)C=C2C=C(/C=C/COC)OC=C2C1=O (stereo not given) do in these assays?
Lassa entry: inactive; Marburg entry: inactive

What do the screens show for `C=C1C[C@H](OC(=O)C(C)(O)CCl)C2C(=C)C(=O)O[C@@H]2C2C1C[C@H](O)[C@]2(O)CCl` (stereo not given in full)?
Lassa entry: inconclusive; Marburg entry: 20µM

How did COC(=O)N[C@@H](c1ccc(Cl)cc1)C(C(C)=O)C(=O)OC (stereo not given in full) do in these assays?
Lassa entry: inactive[8.59 µM]; Marburg entry: inactive[8.59 µM]

How did CCCC[C@]12Cc3cc(C#N)ccc3[C@H](O1)c1c(cc(C)n(-c3ccccc3)c1=O)O2 do in these assays?
Lassa entry: inactive[8.59 µM]; Marburg entry: inactive[8.59 µM]

How did O=C(OCC(O)CO)c1ccccc1Nc1ccnc2cc(Cl)ccc12 (stereo not given) do in these assays?
Lassa entry: inactive; Marburg entry: inactive

How did C=C(C)[C@]12C[C@@H](C)[C@@]34OC(Cc5ccccc5)(O[C@@H]1[C@@H]3C=C(COC(=O)Cc1cc(I)c(O)c(OC)c1)C[C@]1(O)C(=O)C(C)=C[C@@H]41)O2 do in these assays?
Lassa entry: 17.8µM; Marburg entry: 12.6µM

Results for CNC[C@H](O)c1ccc(O)c(O)c1 ?
Lassa entry: inconclusive; Marburg entry: 7.94µM!

How did CC1=CC[C@@H](COc2ccccc2)O[C@@]2(C1)C(=O)N(Cc1ccccc1C(F)(F)F)c1ccccc12 do in these assays?
Lassa entry: inactive[8.59 µM]; Marburg entry: inactive[8.59 µM]

Results for COC(=O)[C@H]1O[C@@H](c2c(OC)c(OC)c(C)c(OC)c2OC)[C@H](C)[C@@H](O)[C@@H]1C ?
Lassa entry: inactive[8.59 µM]; Marburg entry: inactive[8.59 µM]

How did COC(=O)N[C@H](C(C(=O)OC)=C(C)NCc1ccccc1)c1ccc(Cl)cc1 do in these assays?
Lassa entry: inactive[8.59 µM]; Marburg entry: inactive[8.59 µM]

Results for COc1cc2ncnc(Nc3ccc4c(cnn4Cc4ccccc4)c3)c2cc1OC ?
Lassa entry: inactive; Marburg entry: inconclusive

Results for OCc1cc(C(O)CNCCCCCCOCCCCc2ccccc2)ccc1O (stereo not given) ?
Lassa entry: inconclusive; Marburg entry: 16µM

What do the screens show for `COC/C=C/C1=CC2=CC(=O)C(C)(OC(=O)c3cnc4ccccc4n3)C(=O)C2=CO1` (stereo not given)?
Lassa entry: 5.6µM; Marburg entry: inactive

What do the screens show for `NC(=O)OC[C@@H]1[C@H](NC(=O)/C(=N\OCC(=O)O)c2csc(N)n2)C(=O)N1S(=O)(=O)O`?
Lassa entry: inactive; Marburg entry: inactive

How did COc1cccc([C@H]2Oc3ccc(OC)cc3C(=NOC[C@@H](C)[C@H](OCc3ccccc3)C(C)C)[C@H]2O)c1 do in these assays?
Lassa entry: inactive[8.59 µM]; Marburg entry: inactive[8.59 µM]

How did CC[C@@]1(O)C(=O)OCc2c1cc1n(c2=O)Cc2cc3cc(O)ccc3nc2-1 do in these assays?
Lassa entry: 0.112µM; Marburg entry: inconclusive

What do the screens show for `CCC1CC2C=CCS[P@](=O)(O2)O1` (stereo not given in full)?
Lassa entry: inactive; Marburg entry: inactive
